This note sets out measurements from PubChem BioAssay (Tox21).

Unmarked numbers belong to inactive results. Results filed as inconclusive are left out. Activity calls are given as the source filed them. Unless noted, the call rests on the fitted dose curve; in most records, active means well fitted curve in the direction sought with a large enough effect in the repeat runs; inconclusive means weak or mixed curves; inactive means no such curve, though single readings can be large; an effect the other way counts as inactive or inconclusive.

In assay [1] the target is Estrogen receptor beta (Homo sapiens) (UniProt Q92731). Nature of the assay: qHTS assay to identify small molecule agonists of the estrogen receptor beta (ER-beta) signaling pathway (AID 1259377; active means well fitted activation curve with a large enough effect in the signal ratio in the repeat runs, not every such curve was filed as active; the % refers to the signal ratio). The gist of the method: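 Screening used GripTite ER-beta-UAS-bla cells held in 2% charcoal-stripped FBS medium. After overnight (16 hr) compound incubation at 37C, beta-lactamase activity was detected with a FRET substrate by fluorescence.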
Estrogen receptor beta (Homo sapiens), sequence (Q92731 whole entry, looked up): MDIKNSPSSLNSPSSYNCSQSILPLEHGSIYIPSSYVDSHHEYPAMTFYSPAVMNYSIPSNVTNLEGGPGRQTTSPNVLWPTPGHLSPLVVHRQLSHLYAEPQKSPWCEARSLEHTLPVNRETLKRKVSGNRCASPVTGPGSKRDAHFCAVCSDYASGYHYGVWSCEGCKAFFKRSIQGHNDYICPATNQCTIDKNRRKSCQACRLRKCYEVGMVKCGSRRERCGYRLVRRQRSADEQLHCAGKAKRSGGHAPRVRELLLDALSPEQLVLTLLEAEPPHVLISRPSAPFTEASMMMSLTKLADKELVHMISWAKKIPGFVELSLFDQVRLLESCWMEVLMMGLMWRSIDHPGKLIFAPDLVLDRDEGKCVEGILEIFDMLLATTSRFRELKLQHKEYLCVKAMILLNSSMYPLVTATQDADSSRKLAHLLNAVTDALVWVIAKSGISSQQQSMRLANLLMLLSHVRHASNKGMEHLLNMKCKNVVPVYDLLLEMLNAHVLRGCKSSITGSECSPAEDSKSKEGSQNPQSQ
For orientation: Quantitative high-throughput screening tests each substance at several concentrations.

For assay [2] the target is unchanged. Nature of the assay: qHTS assay to identify small molecule antagonists of the estrogen receptor beta (ER-beta) signaling pathway (AID 1259378; active means well fitted inhibition curve with a large enough effect in the signal ratio in the repeat runs, not every such curve was filed as active; the % refers to the signal ratio; further: potency means the concentration at half of the fitted maximal effect). A digest of the protocol:
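ER-beta-UAS-bla HEK293T cells in 2% charcoal-stripped FBS medium treated with compound plus 1nM final 17-beta-estradiol for 16 hr at 37C. Beta-lactamase reporter read by FRET substrate fluorescence after 2 hours at room temperature.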

The nature of assay [3]: qHTS assay to identify small molecule agonists of the androgen receptor (AR) signaling pathway in the presence of an antagonist - cell viability counter screen (AID 1259379). Further: nearly all actives have a fitted effect of over 25% in size. Further: potency means the concentration at half of the fitted maximal effect. A digest of the protocol:
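A CellTiter-Fluor read-out measured viability of MDA-kb2 reporter cells (MMTV promoter with AR and GR response elements). Treatment: nilutamide 3.0uM final with compounds at 15 concentrations, 16 hr, 37C, 0% CO2.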

Assay [4] in a line: qHTS assay to identify small molecule agonists of the estrogen receptor beta (ER-beta) signaling pathway - cell viability counter screen (AID 1259380). Further: nearly all actives have a fitted effect of over 30% in size. Further: potency means the concentration at half of the fitted maximal effect. A digest of the protocol:
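Cells used were ER-beta-UAS-bla HEK293T in medium with 2% charcoal-stripped FBS. They were treated for 16 hr at 37C. Viability came from CellTiter-Glo luminescence.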

The nature of assay [5]: qHTS assay to identify small molecule antagonists of the estrogen receptor beta (ER-beta) signaling pathway - cell viability counter screen (AID 1259382). Further: nearly all actives have a fitted effect of over 55% in size. Further: potency means the concentration at half of the fitted maximal effect. The gist of the method:
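Agonist-stimulated (1nM E2) ER-beta-UAS-bla HEK293T cells are incubated with library compounds for 16 hr at 37C. Cell viability is then assessed in the reporter-assay wells by adding CellTiter-Glo and reading luminescence after 30 min.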

The target of assay [6] is Estrogen receptor (Homo sapiens) (UniProt P03372). Nature of the assay: qHTS assay to identify small molecule agonists of the estrogen receptor alpha (ER-alpha) signaling pathway in the presence of an antagonist (AID 1259383; calls by dose curve; further: top concentration of the series differs between compounds; nearly all actives have a fitted effect of over 15% in size). The gist of the method:
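Using VM7Luc4E2 cells seeded 24hr before treatment, antagonist ICI-182,780 (10.0nM final) was added, followed by compounds at 15 concentrations. Plates incubated 22hr; ONE-Glo luminescence quantified reporter activity.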

Assay [7] in a line: qHTS assay to identify small molecule agonists or antagonists of the thyroid stimulating hormone receptor (TSHR) signaling pathway - wild type cell line counter screen (AID 1259384; calls by dose curve). The gist of the method:
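Wild-type Hek293 cells, 800/well, 18 h at 37C, then compound with Ro20-1724 for 30 min RT. cAMP by HTRF (cAMP-d2/anti-cAMP cryptate), 1 h RT, fluorescence read. 15 concentrations, triplicates.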

In assay [8] the target is Thyrotropin receptor (Homo sapiens) (UniProt P16473). Nature of the assay: qHTS assay to identify small molecule antagonists of the thyroid stimulating hormone receptor (TSHR) signaling pathway (AID 1259385; calls by dose curve; further: nearly all actives have a fitted effect of over 20% in size). A digest of the protocol:
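TSHR-HEK293 cells (800/well) plated 18 h, then compounds with Ro20-1724 and TSH at 1.5 ng/mL final, 30 min at room temperature. cAMP quantified by HTRF (cAMP-d2/anti-cAMP-cryptate, 1 h); 15 concentrations in triplicate.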

Assay [9] is described as follows: qHTS assay to identify small molecule agonists of the estrogen receptor alpha (ER-alpha) signaling pathway in the presence of an antagonist - cell viability counter screen (AID 1259386).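 Further: cells exposed to compounds for 22 h at 37 °C before the viability read; nearly all actives have a fitted effect of over 30% in size.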 Further: potency means the concentration at half of the fitted maximal effect. The gist of the method:
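ICI-182,780 at 10.0nM final accompanies the compound titration (15 concentrations, 22hr, 37C) on VM7Luc4E2 cells. The CellTiter-Fluor fluorescence readout runs in the same wells as the luciferase assay.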

Assay [10] addresses Androgen receptor (Homo sapiens) (UniProt P10275). Put plainly: qHTS assay to identify small molecule agonists of the androgen receptor (AR) signaling pathway in the presence of an antagonist (AID 1259381; calls by dose curve; further: nearly all actives have a fitted effect of over 15% in size). The gist of the method: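 Using human MDA-kb2 cells with an MMTV promoter–luciferase construct (AR and GR response elements), agonist activity is scored under 3.0uM nilutamide (final) co-treatment; 16hr incubation, 37C, luminescence readout via ONE-Glo.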

Estrogen receptor (Homo sapiens), sequence (P03372 whole entry, looked up): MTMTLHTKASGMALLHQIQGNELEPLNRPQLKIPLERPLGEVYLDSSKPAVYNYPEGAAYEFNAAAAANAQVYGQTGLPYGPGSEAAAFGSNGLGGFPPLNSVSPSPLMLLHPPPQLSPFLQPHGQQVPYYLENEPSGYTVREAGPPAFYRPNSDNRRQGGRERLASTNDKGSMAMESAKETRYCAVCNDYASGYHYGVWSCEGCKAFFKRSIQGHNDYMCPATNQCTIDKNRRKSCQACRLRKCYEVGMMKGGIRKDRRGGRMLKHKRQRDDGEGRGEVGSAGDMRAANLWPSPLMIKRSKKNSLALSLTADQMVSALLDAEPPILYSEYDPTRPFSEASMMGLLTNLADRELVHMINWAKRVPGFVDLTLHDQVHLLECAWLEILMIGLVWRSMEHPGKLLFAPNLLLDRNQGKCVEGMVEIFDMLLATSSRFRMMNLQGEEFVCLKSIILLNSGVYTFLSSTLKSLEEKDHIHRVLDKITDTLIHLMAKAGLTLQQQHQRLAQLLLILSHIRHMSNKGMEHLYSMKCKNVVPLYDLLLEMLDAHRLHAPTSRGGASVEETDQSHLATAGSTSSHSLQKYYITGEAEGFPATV
Androgen receptor (Homo sapiens), sequence (P10275 whole entry, looked up): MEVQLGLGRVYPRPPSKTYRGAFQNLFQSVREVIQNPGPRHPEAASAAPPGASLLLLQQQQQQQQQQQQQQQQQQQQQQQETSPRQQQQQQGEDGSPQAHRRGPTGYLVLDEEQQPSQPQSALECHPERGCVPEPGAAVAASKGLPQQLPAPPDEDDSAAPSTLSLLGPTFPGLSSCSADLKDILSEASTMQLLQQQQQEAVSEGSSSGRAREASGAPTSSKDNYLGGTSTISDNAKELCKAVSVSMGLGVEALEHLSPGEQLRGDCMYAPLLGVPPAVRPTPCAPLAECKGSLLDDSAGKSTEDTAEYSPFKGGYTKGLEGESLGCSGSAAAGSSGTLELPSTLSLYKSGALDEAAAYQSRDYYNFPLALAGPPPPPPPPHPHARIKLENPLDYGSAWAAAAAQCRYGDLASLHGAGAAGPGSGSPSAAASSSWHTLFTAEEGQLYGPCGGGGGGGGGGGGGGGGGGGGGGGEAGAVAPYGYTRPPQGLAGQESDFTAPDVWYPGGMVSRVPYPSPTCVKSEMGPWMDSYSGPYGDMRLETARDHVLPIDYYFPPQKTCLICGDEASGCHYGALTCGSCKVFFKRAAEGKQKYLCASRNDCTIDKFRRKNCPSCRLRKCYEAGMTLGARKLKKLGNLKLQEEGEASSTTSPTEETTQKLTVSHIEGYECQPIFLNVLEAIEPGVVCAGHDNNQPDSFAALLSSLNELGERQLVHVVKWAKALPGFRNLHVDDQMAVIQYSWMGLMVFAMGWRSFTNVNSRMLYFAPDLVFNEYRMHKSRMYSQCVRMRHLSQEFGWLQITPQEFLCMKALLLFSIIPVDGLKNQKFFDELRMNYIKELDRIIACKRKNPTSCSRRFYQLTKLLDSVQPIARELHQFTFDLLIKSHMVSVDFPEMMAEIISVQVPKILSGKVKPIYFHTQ
Thyrotropin receptor (Homo sapiens), sequence (P16473 whole entry, looked up): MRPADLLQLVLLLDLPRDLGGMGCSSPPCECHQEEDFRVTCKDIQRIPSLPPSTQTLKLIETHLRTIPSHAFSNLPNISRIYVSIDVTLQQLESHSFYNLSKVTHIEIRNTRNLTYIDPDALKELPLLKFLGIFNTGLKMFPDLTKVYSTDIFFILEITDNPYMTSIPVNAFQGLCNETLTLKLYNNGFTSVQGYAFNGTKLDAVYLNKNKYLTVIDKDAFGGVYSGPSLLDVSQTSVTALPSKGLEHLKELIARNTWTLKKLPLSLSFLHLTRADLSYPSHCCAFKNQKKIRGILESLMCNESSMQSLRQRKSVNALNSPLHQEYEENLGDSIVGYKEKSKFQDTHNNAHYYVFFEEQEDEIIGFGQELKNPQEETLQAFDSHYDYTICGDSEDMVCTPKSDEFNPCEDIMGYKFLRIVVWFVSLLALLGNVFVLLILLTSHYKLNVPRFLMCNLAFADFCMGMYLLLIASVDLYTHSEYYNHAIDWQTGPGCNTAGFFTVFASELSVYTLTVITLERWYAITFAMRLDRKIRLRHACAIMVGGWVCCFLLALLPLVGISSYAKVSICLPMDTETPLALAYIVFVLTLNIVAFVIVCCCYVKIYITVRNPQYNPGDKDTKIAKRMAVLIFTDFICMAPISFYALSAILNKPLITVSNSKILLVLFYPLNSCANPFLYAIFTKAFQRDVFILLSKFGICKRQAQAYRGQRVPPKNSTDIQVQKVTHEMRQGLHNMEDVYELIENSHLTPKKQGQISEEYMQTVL

On to `CCN1CCC[C@H]1CNC(=O)c1c(OC)ccc(Br)c1OC`, for which the Potency entry in assay [1], in assay [2], in assay [3], in [4], in [5] and in [6] was “inactive” each time. In addition, the Potency entry in [7], in assay [8] and in assay [9] was “inactive” each time.

Regarding `O=c1c2ccccc2nnn1CCl`, the Potency result in [1], in [2], in assay [3], in assay [4], in assay [5] and in assay [6] was “inactive” throughout. Besides, the Potency entry in [7], in [8] and in assay [9] was “inactive” throughout.

As for `CC(=O)[C@@]1(O)CC[C@H]2[C@@H]3C[C@H](C)C4=CC(=O)CC[C@]4(C)[C@H]3CC[C@@]21C`, the Potency result in [1], in assay [2], in assay [3], in assay [4], in assay [5] and in assay [6] was “inactive” throughout. Besides, the Potency result in assay [7], in assay [8] and in assay [9] was “inactive” in each case.

As to `C=C(C)C(=O)OC(C)C`, the Potency entry in assay [1], in assay [2], in [3], in assay [4], in assay [10] and in [5] was “inactive” throughout. Further, the Potency entry in [6], in assay [7], in [8] and in assay [9] was “inactive” throughout.

Regarding `CC(=O)OC/C=C/c1ccccc1`, the Potency entry in assay [1], in assay [2], in assay [3], in [4], in assay [5] and in assay [7] was “inactive” throughout. Further, the Potency result in assay [8] and in assay [9] was “inactive” each time.

Take `CC1=CC(=O)/C(=C(/C)O)C(=O)O1`: the Potency result in [1], in assay [2], in [3], in assay [4], in [5] and in assay [6] was “inactive” throughout. In addition, the Potency entry in assay [7], in assay [8] and in [9] was “inactive” in each case.

Consider `CCC(=O)OC(C)(C)C1CC=C(C)CC1` (centres undefined), for which the Potency entry in [1], in [2], in [3], in assay [4], in assay [5] and in [6] was “inactive” in each case. Moreover, the Potency result in [7] and in assay [9] was “inactive” throughout.

On to `CN1CCC(=C2c3ccccc3C=Cc3ccccc32)CC1`, for which the Potency result in assay [1], in assay [2], in assay [3], in assay [6], in assay [7] and in assay [8] was “inactive” throughout. In addition, the Potency entry in assay [9] was “inactive”. The Potency was 26.6 µM (active) in [4] and 21.1 µM (active) in assay [5].

`Cc1cccc(OCCOc2cccc(C)c2)c1`: the Potency result in assay [1], in [2], in assay [3], in [4], in [5] and in [6] was “inactive” in each case. Besides, the Potency entry in assay [7], in assay [8] and in assay [9] was “inactive” in each case.

In the case of `CC(C)c1cccc(C(C)C)c1NC(=O)NS(=O)(=O)c1cc(C(C)(C)O)co1`, the Potency result in assay [1], in assay [2], in [3], in assay [4], in assay [5] and in assay [7] was “inactive” each time. Moreover, the Potency result in assay [8] and in assay [9] was “inactive” throughout.

For `CCOc1nc2cccc(C(=O)O)c2n1Cc1ccc(-c2ccccc2-c2nn[nH]n2)cc1`, the Potency entry in [1], in assay [2], in assay [3], in assay [10], in assay [5] and in assay [6] was “inactive” throughout. Besides, the Potency result in [7] and in [8] was “inactive” each time.

In the case of `CCCc1ccccc1`, the Potency result in [1], in assay [2], in assay [3], in [4], in assay [5] and in [6] was “inactive” throughout. In addition, the Potency result in [7], in [8] and in [9] was “inactive” in each case.

For `N[C@H]1C(O)O[C@H](CO)[C@H](O)[C@@H]1O` (some centres undefined), the Potency entry in assay [1], in assay [3], in assay [4], in assay [10], in assay [5] and in [6] was “inactive” each time. In addition, the Potency entry in assay [7], in assay [8] and in [9] was “inactive” throughout.

On to `Cc1ccc2c(ccc3ccccc32)c1`, for which the Potency result in assay [1], in [3], in assay [4], in assay [5], in [6] and in assay [7] was “inactive” in each case. For the same compound, the Potency entry in assay [9] is “inactive”.

As for `CC(O)C1CCCCC1` (centres undefined), the Potency entry in assay [1], in [3], in assay [4], in [5], in assay [7] and in assay [9] was “inactive” in each case.

Consider `O=C1Nc2cc(Cl)ccc2Oc2ccccc21`, for which the Potency entry in assay [1], in [3], in [4], in assay [10], in assay [5] and in [6] was “inactive” each time. The Potency entry in assay [7], in [8] and in assay [9] was “inactive” in each case.

For `O=C(NN1CCCC1)NS(=O)(=O)c1ccc(Cl)cc1`, the Potency result in [1], in assay [3], in [4], in [5], in assay [6] and in assay [7] was “inactive” in each case. For the same compound, in assay [9], the Potency entry was “inactive”.

With `Cc1ccc(O)c([C@H](CCN(C(C)C)C(C)C)c2ccccc2)c1`, the Potency result in assay [1], in assay [2], in [7] and in assay [8] was “inactive” each time. In [4], the Potency was 26.6 µM (active).

For the compound `CN(C(=O)CCCOc1ccc2[nH]c(=O)ccc2c1)C1CCCCC1`, the Potency result in [1], in [3], in [4], in assay [5], in assay [7] and in assay [8] was “inactive” each time. The Potency result in assay [9] is “inactive”.

For the compound `CCCCOC(=O)c1ccccc1C(=O)OCC(CC)CCCC` (centres undefined), the Potency entry in assay [1], in [3], in [4], in [5], in assay [6] and in assay [7] was “inactive” each time. Also, in [9], the Potency result is “inactive”.

`C=CC(=O)OCC(C)OCC(C)OCC(C)OC(=O)C=C` (centres undefined): the Potency entry in assay [1], in assay [5] and in [6] was “inactive” throughout. The Potency in assay [2] was 61.1 µM (active).

Consider `C=Cc1c(C)c2cc3[nH]c(cc4nc(cc5nc(cc1[nH]2)C(C)=C5CCC(=O)O)C(CCC(=O)O)=C4C)c(C)c3C=C`, for which the Potency entry in assay [1], in assay [4], in assay [5], in [6], in assay [7] and in assay [8] was “inactive” in each case. Moreover, the Potency in [3] was 21.1 µM (active); in [9], 26.6 µM (active).

In the case of `Cc1ccc(C(=O)C(C)CN2CCCCC2)cc1` (centres undefined), the Potency entry in assay [1], in assay [3], in assay [4], in assay [5], in assay [6] and in assay [7] was “inactive” in each case. Further, the Potency result in assay [8] and in assay [9] was “inactive” each time.

Regarding `CC(C)CCCCCCOC(=O)c1ccc(C(=O)OCCCCCCC(C)C)c(C(=O)OCCCCCCC(C)C)c1`, the Potency entry in [1], in [3], in assay [4], in assay [5], in assay [7] and in assay [8] was “inactive” in each case. For the same compound, the Potency entry in [9] was “inactive”.

Regarding `CCOC(=O)CC(C)C`, the Potency entry in [1], in assay [2], in assay [3], in assay [5], in assay [6] and in [7] was “inactive” throughout. Further, the Potency result in assay [8] and in [9] was “inactive” each time.

`CC(=O)CC(=O)c1ccccc1`: the Potency result in assay [1], in [3], in assay [4], in assay [5], in assay [6] and in assay [7] was “inactive” throughout. The Potency result in assay [9] is “inactive”.

In the case of `O=c1[nH]cnc2ccccc12`, the Potency entry in assay [1], in assay [3], in assay [4], in [5], in assay [6] and in assay [7] was “inactive” throughout. In [9], the Potency entry is “inactive”.

Turning to `CCCCCCCCCC=O`, the Potency result in assay [1], in [3], in assay [4], in assay [5], in assay [6] and in assay [7] was “inactive” in each case. For the same compound, the Potency entry in assay [8] and in [9] was “inactive” throughout.
